Data: PubChem BioAssay (NCI)
This is part of a sample that, as a whole, favours compounds with a hit. Of some 79,000 tested, about 15% had one in any assay. Active and inactive are the calls of the source. Rule as the data show it: active = growth inhibition above about 70%; inactive = the rest.

Experiments:
[1] = NCI Yeast Anticancer Drug Screen. Data for the rad50 strain (AID 155);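 also: 0% = growth of vehicle-only cultures of the same strain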; conditions: S. cerevisiae rad50 strain growth inhibition; at 50.0 µM; hits give high values
Procedure, shortened: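 Growth of the mutant yeast was measured after compound exposure and referenced to vehicle-treated cultures.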

[2] = NCI Yeast Anticancer Drug Screen. Data for the mec2-1 strain (AID 157); conditions: S. cerevisiae mec2-1 strain, at 50.0 µM, hits give high values
Procedure, shortened: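 Each compound was tested on mec2-1 yeast, a strain altered in DNA damage repair or cell cycle control. Growth inhibition is reported relative to vehicle.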

[3] = NCI Yeast Anticancer Drug Screen. Data for the sgs1 mgt1 strain (AID 161);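 also: 0% = growth of cultures given vehicle only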; conditions: S. cerevisiae sgs1 mgt1 strain, at 50.0 µM, hits give high values
Procedure, shortened: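 Genetically altered yeast, compound exposure, growth inhibition relative to vehicle.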

[4] = NCI Yeast Anticancer Drug Screen. Data for the cln2 rad14 strain (AID 165);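 also: 0% = growth equal to vehicle treated cultures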; conditions: S. cerevisiae cln2 rad14 strain, at 50.0 µM, hits give high values
Procedure, shortened: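 Test compounds were added to cln2 rad14 yeast cultures; inhibition of growth was then determined by comparison with vehicle treatment.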

[5] = NCI Yeast Anticancer Drug Screen. Data for the bub3 strain (AID 167); conditions: S. cerevisiae bub3 mutant strain, at 50.0 µM, hits give high values
Procedure, shortened: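 Whole-cell yeast assay. The mutant strain was incubated with compounds, and growth inhibition was determined by comparison with vehicle-treated cells.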

[6] = NCI Yeast Anticancer Drug Screen. Data for the mlh1 rad18 strain (AID 175); conditions: S. cerevisiae mlh1 rad18 strain growth inhibition; at 50.0 µM; hits give high values
Procedure, shortened: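 Inhibition values reflect reduced growth of mutant yeast versus vehicle-treated controls following compound exposure; the mutations affect DNA damage repair.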

Measured: growth inhibition

CC(=O)Nc1ccccc1C=O
inactive: [1] -4.15% | [2] -7.95% | [3] 3.75% | [4] -15.3% | [5] -14.9% | [6] -5.55%

N#CCCc1ccnc2ccccc12
inactive: [1] 1.7% | [2] -6.4% | [3] 1.25% | [4] -43% | [5] -3.8% | [6] -14.8%

CCCCC(=O)C(CC)(c1ccccc1)N(C)C (configuration not stated)
inactive: [1] -11.7% | [2] -31.1% | [3] -9.4% | [4] -21.2% | [5] -2.35% | [6] -17.9%

Cc1cc(Cc2ccc(N)c(C)c2)ccc1N
inactive: [1] 3.4% | [2] 0.9% | [3] -12.8% | [4] -52.9% | [5] -19% | [6] -2.45%

CC12CC(=O)OC(Cc3ccccc31)O2 (configuration not stated)
inactive: [1] -50.4% | [2] -27.1% | [3] -51.7% | [4] -1.25% | [5] -63.6% | [6] -40.5%

CCOC(C)C1C2CCCCC21 (configuration not stated)
inactive: [1] 2.1% | [2] 0.75% | [3] 6.2% | [4] -54% | [5] 4.85% | [6] 8.75%

Nc1ccc(C(=O)O)cc1[N+](=O)[O-]
inactive: [1] -0.85% | [2] -4.65% | [3] -3.7% | [4] -14.6% | [5] 2.15% | [6] -1.5%

CC(=O)OCC1C(OC(C)=O)C(OC(C)=O)C(n2cnc3c(N)ncnc32)N1C(C)=O (configuration not stated)
inactive: [1] 17.1% | [2] 3.75% | [3] 16.3% | [4] 11.4% | [5] 1.5% | [6] 4.35%

COc1cccc(C2SCC(=O)N2c2nncs2)c1OC (configuration not stated)
inactive: [1] -34.8% | [2] 6% | [3] 9.95% | [4] 8.3% | [5] 2.6% | [6] -9%

Nc1nc(Cl)cc(Nc2ccc3c(c2)CCC3)n1
inactive: [1] 15.2% | [2] 6.8% | [3] 26.5% | [4] 19.1% | [5] 23.6% | [6] -20.4%

Cc1ccc(C(=N)c2ccccc2Cc2ccccc2)cc1C
inactive: [1] -11.7% | [2] -2.45% | [3] -15.1% | [4] -12.2% | [5] 7.9% | [6] -27.9%

CCCCCCCOC(=O)COc1ccc(Cl)cc1Cl
inactive: [1] 11.1% | [2] 9.05% | [3] 10.8% | [4] 1.25% | [5] 9.8% | [6] 4.9%

O=C1c2ccccc2N2OC3(N4CCOCC4)CCCC3C12c1ccccc1 (configuration not stated)
inactive: [1] 57.5% | [2] 21.9% | [3] 45.3% | [4] 25.9% | [5] 60% | [6] 48.5%

CN(C)CCC(OC(=O)c1ccccc1Cl)c1ccccc1 (configuration not stated)
inactive: [1] -6.9% | [2] 10.1% | [3] 13.7% | [4] 17.2% | [5] 8.75% | [6] 13.1%

CCCc1cc(C)cc(N=Cc2ccccc2)c1O
active: [1] 96.6% | [2] 97.6% | [3] 93.8% | [4] 97.8% | [5] 97% | [6] 97.2%

COc1ccc2cc(-c3ccc(OC)c(OC)c3)c(=O)oc2c1
inactive: [1] -12.4% | [2] -9.9% | [3] -7.65% | [4] -8.9% | [5] -7.15% | [6] -18.2%

C=CCSC(C)=O
inactive: [1] -3.4% | [2] -0.05% | [3] 13.9% | [4] 7.6% | [5] -7.8% | [6] -6.8%

NC1=NS(=O)(=O)c2ccccc21
inactive: [1] 14.8% | [2] -11.7% | [3] 3.1% | [4] -48.7% | [5] -1.35% | [6] -1.55%

CCCOc1cc(C)c(C(=O)OC(C)CN2CCCC2)c(C)c1 (configuration not stated)
inactive: [1] 3.5% | [2] -22.4% | [3] 15.8% | [4] -43.7% | [5] -2.1% | [6] -20.4%

C1=C(N2CCOCC2)CCC(N2CCOCC2)=C1
inactive: [1] -2.85% | [2] 21.9% | [3] 20.8% | [4] 41.9% | [5] -8.65% | [6] -12.2%

CCOC(=O)C(C(=O)OCC)n1c(=O)c2c(ncn2C)n(C)c1=O
inactive: [1] 13.2% | [2] -0.55% | [3] -16.8% | [4] 16.1% | [5] 13% | [6] 10.3%

Clc1ccc(-c2csc3nc(-c4cccs4)nn23)cc1
inactive: [1] -0.05% | [2] -16.6% | [3] 16.6% | [4] 1.65% | [5] -6.95% | [6] -5.3%

CCCCCCCCCC1OCCCO1
inactive: [1] -14.3% | [2] 0.15% | [3] 12.2% | [4] -0.1% | [5] -4.5% | [6] -16.3%

CC(C)CCCC(C)C1CCC2C3CCC4=C/C(=N/O)CCC4(C)C3CCC12C (configuration not stated)
inactive: [1] 40.2% | [2] 12.2% | [3] 40.8% | [4] 34.5% | [5] 25.2% | [6] 32.6%

O/N=C1\CCC2CCCCC12 (configuration not stated)
inactive: [1] 27.5% | [2] 14.5% | [3] 2.55% | [4] 19.1% | [5] 1.05% | [6] 24.9%

CC1C(=O)OC2CC[N+]3(C(=O)C(F)(F)F)CC4OC4(COC(=O)C(C)(O)C1(C)O)C23 (configuration not stated)
inactive: [1] -13.2% | [2] -32% | [3] -12.8% | [4] 2.2% | [5] 0.65% | [6] -8.9%

C/C=C/C=N/SC(c1ccccc1)(c1ccccc1)c1ccccc1
inactive: [1] 9.35% | [2] -7% | [3] -5.05% | [4] 4.45% | [5] -26.1% | [6] 13.6%

CCCCOc1cc2c(cc1C(C)c1ccccc1)OCO2 (configuration not stated)
inactive: [1] -0.35% | [2] -3.95% | [3] -4.05% | [4] 2.8% | [5] 15.8% | [6] 14.8%

CN(C)C(=O)c1ccc(-c2ccccc2)cc1O
inactive: [1] -10.3% | [2] 20.2% | [3] 0.05% | [4] -18.1% | [5] -10.1% | [6] -4.65%

O=C(N/N=C(/c1nc2ccc(Cl)cc2[nH]c1=O)C(O)c1ccc(Cl)cc1Cl)c1ccncc1 (configuration not stated)
inactive: [1] 12.5% | [2] 10.2% | [3] -15.5% | [4] -34.6% | [5] -3.6% | [6] 23.1%

CC(=O)Nc1ccc(/C=N/NC(=O)c2ccc(O)cc2)cc1
inactive: [1] 1.7% | [2] 9.55% | [3] -2% | [4] 4.15% | [5] 2.35% | [6] 0.9%

OC1(Cc2ccccn2)CCCc2ccccc21 (configuration not stated)
inactive: [1] 7.5% | [2] 9.55% | [3] -1.95% | [4] -15.3% | [5] -8.45% | [6] 4.95%

CSc1n[nH]c(-c2cccs2)n1
inactive: [1] -6.6% | [2] -15.7% | [3] 19.9% | [4] -8.3% | [5] -6.35% | [6] -0.9%

OC1CCSc2ccccc21 (configuration not stated)
inactive: [1] 28.6% | [2] 10.3% | [3] 23.9% | [4] 9.7% | [5] 23.6% | [6] 23.2%

CCOC(=O)c1cc(/C=C/C(C)=C/C(=O)OC)oc1C
inactive: [1] 6.85% | [2] 1.4% | [3] -0.45% | [4] -13.3% | [5] 5.4% | [6] 1.25%

COc1ccc(/C=N/n2cnc3c(c2=O)SC(=C(C#N)C#N)N3c2ccccc2)cc1
inactive: [1] -5.4% | [2] -35.5% | [3] -15.6% | [4] -16.1% | [5] -19.5% | [6] -41%

O=c1c2cccnc2ncn1CCCN1CCCCC1
inactive: [1] -23.8% | [2] 1.85% | [3] 9.25% | [4] -7.5% | [5] 5.65% | [6] -6.25%

O=C(O)/C(=C/c1ccccc1[N+](=O)[O-])c1ccccc1
inactive: [1] 40.1% | [2] -16.1% | [3] 20.5% | [4] 17.5% | [5] -8.85% | [6] -12.7%

COc1cccc(C(N)C(=O)O)c1 (configuration not stated)
inactive: [1] -22.9% | [2] -16.2% | [3] -5.25% | [4] -26.2% | [5] -12.4% | [6] -17.4%

CC(OP(=O)(O)O)C(N)C(=O)O (configuration not stated)
inactive: [1] 0.4% | [2] -34% | [3] -44.9% | [4] -39.1% | [5] -19.9% | [6] -5.2%

CCSC(SCC)C(NC(C)=O)C(OC(C)=O)C(OC(C)=O)C(COC(C)=O)OC(C)=O (configuration not stated)
inactive: [1] 23.4% | [2] -3.25% | [3] -0.2% | [4] 8.25% | [5] -2.7% | [6] 10.6%

OCCSCCCSCCO
inactive: [1] 17.9% | [2] -4.8% | [3] -23% | [4] 3.5% | [5] 1.1% | [6] -4.8%
